For assay [1], the system named is PA-1. Put plainly: Primary qHTS to identify gynecologic anti-cancer compounds using libraries of approved drugs and bioactive compounds (AID 1345084). Also: nearly all actives have a fitted effect of over 55% in size. The note with it: Gynecologic cancer cell panel viability, ATPlite luminescence, 48 h; series mostly up to 57.5 µM. The method in brief: (§1)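 Five-concentration response, 48 h; readout is ATP-driven luciferase luminescence.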

In assay [2] the test system is SKOV3. The description is as above. The note with it: Gynecologic cancer cell panel viability, ATPlite luminescence, 48 h; series mostly up to 57.5 µM. The method in brief:
as §1

Assay [3] concerns Tov-21-G. Described as above. The note with it: Gynecologic cancer cell panel viability, ATPlite luminescence, 48 h; series mostly up to 57.5 µM. The method in brief:
as §1

For assay [4], the system named is Tov112D. The description is as above. Particulars: Gynecologic cancer cell panel viability, ATPlite luminescence, 48 h; series mostly up to 57.5 µM. The method in brief:
as §1

Assay [5] has as its system OV90. The description is as above. The note with it: Gynecologic cancer cell panel viability, ATPlite luminescence, 48 h; series mostly up to 57.5 µM. The method in brief: as §1
Assay [6] can be described thus: qHTS assay to identify inhibitors of the type 1 interferon - major histocompatibility complex class I in skeletal muscle: Counter screen cell viability and HiBit confirmation (AID 1347412). Also: nearly all actives have a fitted effect of over 60% in size. The note with it: iHSKM muscle cells + IFN-b, HiBiT or CellTiter-Glo, 24 h; HiBiT. The method in brief:
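HLA-B*08:01–HiBiT knock-in immortalized human myoblasts (C25cl48) stimulated with 4.0 ng/ml human IFN-beta and dosed with compound in a 12-point 1:3 titration (top final 46 uM). After 24 hrs at 37 C, HiBiT lytic luminescence or CellTiter Glo ATP read out.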

Inconclusive results are not listed. Unmarked numbers belong to inactive results. Active and inactive are the calls of the source. Calls follow the shape of the dose curve; as a rule, active = well fitted curve in the direction sought with a large enough effect; inconclusive = small, poorly fitted or top-dose-only effect, or another doubt; inactive = no such curve, though single readings can be large; an effect the other way counts as inactive or inconclusive.
Potency is read from the fitted curve at half-maximal effect.

For the compound `Cn1ncc(Cl)c1-c1cc(C(=O)N[C@H](CN)Cc2cccc(F)c2)sc1Cl`, the Potency is 25.1 µM (active) in assay [1], 14.1 µM (active) in assay [2] and 1.58 µM (active) in assay [3].

Regarding `Cc1ccc(S(=O)(=O)N2CCC[C@H]2c2ccc(F)cc2)cc1`, the Potency entry in assay [1], in assay [2], in assay [3] and in assay [4] was “inactive” throughout.

For the compound `COc1cc(N2CCC(N3CCN(C)CC3)CC2)ccc1Nc1ncc(Cl)c(Nc2ccccc2P(C)(C)=O)n1`, the values for the Potency in assay [1], in assay [2] and in assay [3] were 11.2 µM (active), 8.91 µM (active) and 7.08 µM (active), respectively.

On to `COc1ccc(C2=NC(c3ccc(Cl)cc3)C(c3ccc(Cl)cc3)N2C(=O)N2CCNC(=O)C2)c(OC(C)C)c1` (stereo not given), for which the Potency result in assay [5] and in assay [4] was “inactive” in each case.

`CCNC(=O)Nc1ccc(-c2nc3c(c(N4CCOCC4C)n2)CCN(C2COC2)C3)cc1` (stereo not given): the Potency in assay [1] is 2.24 µM (active).

In the case of `CC1CCC/C=C/C(=O)c2c(O)cc(O)cc2CC(=O)O1` (stereo not given), the Potency was 5.62 µM (active) in assay [1] and 22.4 µM (active) in assay [2].

Consider `Cc1ccc(C(=O)Nc2ccc(CN3CCN(C)CC3)c(C(F)(F)F)c2)cc1C#Cc1cnc2[nH]ncc2c1`, for which the Potency in assay [5] is 3.16 µM (active); in assay [6], 0.394 µM (active).

Turning to `OC1C=C2C3CN(Cc4cc5c(cc43)OCO5)C2CC1O` (stereo not given), the Potency in assay [1] was 14.1 µM (active).

For `CN1CCC(NC(=O)c2cc(-c3c(O)cc(O)cc3Oc3ccc([N+](=O)[O-])cc3)on2)CC1`, the results for the Potency in assay [1], in assay [2] and in assay [3] were 0.794 µM (active), 1.58 µM (active) and 0.562 µM (active), respectively.

`N#C/C(=C1\Nc2ccccc2S1)c1ccnc(NCCc2cccnc2)n1`: the Potency entry in assay [5] and in assay [4] was “inactive” in each case.

With `COc1cc(N2CCC(N)CC2)ccc1Nc1ncc(Cl)c(-c2c[nH]c3ccccc23)n1`, the Potency in assay [6] is 5.57 µM (active).

As to `CN1CC2CN(c3ccc4oc5ccccc5c(=O)c4c3)CC2C1` (stereo not given), the Potency entry in assay [1], in assay [3] and in assay [4] was “inactive” each time.

Regarding `CCc1cccc(CC)c1-n1c(C=C(C)C)c(C(=O)N2CCNCC2)cc(-c2nc(-c3ccc(C(F)(F)F)cc3)cs2)c1=O`, the Potency entry in assay [1], in assay [3] and in assay [4] was “inactive” throughout.

With `Cc1ccc(S(=O)(=O)NCc2ccc(C(=O)NCCN(Cc3ccccc3)C(C)C)cc2)cc1`, the Potency result in assay [1], in assay [3] and in assay [4] was “inactive” in each case.

For `CCCc1cc(C)[nH]c(=O)c1CNC(=O)c1cc(-c2ccnc(N3CCN(C)CC3)c2)cc2c1cnn2C(C)C`, the Potency was 25.1 µM (active) in assay [1] and 31.6 µM (active) in assay [3].

With `O=C(COc1ccc(C(=O)c2ccccc2)cc1)NC1CCN(Cc2ccccc2)CC1`, the Potency result in assay [1], in assay [3] and in assay [4] was “inactive” each time.

In the case of `C=CC(=O)N1CCC[C@@H](n2nc(-c3cccc(C(=O)Nc4ccc(C(C)C)c(C)c4)c3)c3c(N)ncnc32)C1`, the Potency result in assay [1] was “inactive”. Also, the Potency in assay [3] was 14.1 µM (active).

With `C=C1C(=O)O[C@@H]2/C=C(\C)CC/C=C(/C=O)[C@H](OC)[C@@H](OC(=O)C(C)C)[C@@H]12`, the Potency result in assay [1], in assay [2] and in assay [4] was “inactive” in each case.

Turning to `CN1CCC(c2cn(C)c3ccc(OS(=O)(=O)c4c(F)cccc4F)cc23)CC1`, the Potency result in assay [1], in assay [3] and in assay [4] was “inactive” throughout.

As for `COc1ccc(-c2ccc3c(N4CCOCC4C)nc(N4CCOCC4C)nc3n2)cc1CO` (stereo not given), the Potency is 0.282 µM (active) in assay [1] and 0.251 µM (active) in assay [3].

As for `O=C(c1c(F)ccc(NS(=O)(=O)N2CC[C@@H](F)C2)c1F)c1c[nH]c2ncc(-c3cnc(C4CC4)nc3)cc12`, the Potency result in assay [1] and in assay [4] was “inactive” each time. Moreover, the Potency in assay [3] is 11.2 µM (active).

As to `CC(=O)OC1C(OC(=O)c2ccccc2)C2C(=C(C)CCC2(C)C)C23CCC(C)(C2)C(=O)CC13` (stereo not given), the Potency entry in assay [1], in assay [3] and in assay [4] was “inactive” throughout.

Regarding `CC1CCCC[C@H]2C(=O)C=C[C@H](O)[C@@H]2CC(=O)O1` (stereo not given in full), the Potency in assay [1] is 10 µM (active); in assay [2], 3.55 µM (active); in assay [4], 14.1 µM (active).

On to `NC(N)=NC(=O)c1cnn(-c2cccc3ncccc23)c1C1CC1`, for which the Potency result in assay [1], in assay [3] and in assay [4] was “inactive” in each case.

Regarding `CN(C)C(CCOc1cccc2ccccc12)c1ccccc1` (stereo not given), the Potency entry in assay [1], in assay [3] and in assay [4] was “inactive” throughout.

Turning to `Cc1csc(N(C(=O)CSc2ccc(-c3ccccc3)nn2)C2CC2)n1`, the Potency result in assay [1], in assay [3] and in assay [4] was “inactive” in each case.

As for `Nc1ncnc2c1c(-c1ccc(Oc3ccccc3)cc1)nn2[C@@H]1CCCNC1`, the Potency in assay [1] is 25.1 µM (active). Further, in assay [3], the Potency result was “inactive”.

With `CCCCCCCCC(=O)N[C@H](CN1CCCC1)[C@H](O)c1ccc2c(c1)OCCO2`, the Potency result in assay [1], in assay [3] and in assay [4] was “inactive” in each case.

Consider `CCC(C)CC(=O)OC1C(=O)C(CO)=CC(O)C1C(C)C` (stereo not given), for which the Potency in assay [1] is 31.6 µM (active); in assay [3] it was 25.1 µM (active).

As to `CCN1CCN(Cc2ccc(NC(=O)c3ccc(C)c(Oc4ncnc5[nH]c(C)cc45)c3)cc2C(F)(F)F)CC1`, the figures for the Potency in assay [1] and in assay [3] were 31.6 µM (active) and 11.2 µM (active), respectively.

`COc1cc(O)c2c(c1)/C=C/C[C@H](O)[C@H](O)C(=O)/C=C\C[C@H](C)OC2=O`: the Potency in assay [1] is 14.1 µM (active); in assay [3], 17.8 µM (active).

Turning to `CN(C)CCC(CSc1ccccc1)Nc1ccc(S(=O)(=O)NC(=O)c2ccc(N3CCN(Cc4ccccc4-c4ccc(Cl)cc4)CC3)cc2)cc1[N+](=O)[O-]` (stereo not given), the Potency result in assay [1], in assay [3] and in assay [4] was “inactive” each time.

The values are drawn from PubChem BioAssay (NCATS).
